Reference: PubChem BioAssay (NCI)
The panel holds about 79,000 compounds, 15% with a hit somewhere; the sample as a whole holds those more often. Activity calls are given as the source filed them. Cut-off read from the data, not from the text of the source: active = growth inhibition above about 70%; inactive = the rest.

Columns and labels:
[1] = NCI Yeast Anticancer Drug Screen. Data for the rad50 strain (AID 155);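 note: 0% = growth of vehicle-only cultures of the same strain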; details: S. cerevisiae rad50 strain growth inhibition; at 50.0 µM; active compounds read high
In short: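 Inhibition values express reduced yeast growth in compound-treated cultures relative to vehicle-treated controls.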

[2] = NCI Yeast Anticancer Drug Screen. Data for the mec2-1 strain (AID 157); details: S. cerevisiae mec2-1 strain, at 50.0 µM, active compounds read high
In short: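 Each compound was tested on mec2-1 yeast, a strain altered in DNA damage repair or cell cycle control. Growth inhibition is reported relative to vehicle.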

[3] = NCI Yeast Anticancer Drug Screen. Data for the sgs1 mgt1 strain (AID 161);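 note: 0% = growth of cultures given vehicle only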; details: S. cerevisiae sgs1 mgt1 strain, at 50.0 µM, active compounds read high
In short: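 Test agents were incubated with a DNA-repair-mutant yeast strain. Growth was then read and compared against vehicle-treated controls.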

[4] = NCI Yeast Anticancer Drug Screen. Data for the cln2 rad14 strain (AID 165);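 note: 0% = growth equal to vehicle treated cultures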; details: S. cerevisiae cln2 rad14 strain, at 50.0 µM, active compounds read high
In short: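 Test compounds were added to cln2 rad14 yeast cultures; inhibition of growth was then determined by comparison with vehicle treatment.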

[5] = NCI Yeast Anticancer Drug Screen. Data for the bub3 strain (AID 167); details: S. cerevisiae bub3 mutant strain, at 50.0 µM, active compounds read high
In short: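 Steps: expose the mutant yeast strain to compound; grow alongside vehicle-treated cultures; measure growth; express inhibition against the vehicle cultures.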

[6] = NCI Yeast Anticancer Drug Screen. Data for the mlh1 rad18 strain (AID 175); details: S. cerevisiae mlh1 rad18 strain growth inhibition; at 50.0 µM; active compounds read high
In short: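 Inhibition values reflect reduced growth of mutant yeast versus vehicle-treated controls following compound exposure; the mutations affect DNA damage repair.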

Measured: growth inhibition

CC(=O)Nc1ccc(/C=N/Nc2ccccc2)cc1
active: [1] 97.9% | [2] 98.8% | [3] 98.5% | [4] 96.6% | [5] 98.5% | [6] 98.7%

CN(C)CC1CC=CCC1CN(C)C (stereo unspecified)
inactive: [1] -19.8% | [2] 0% | [3] -5.6% | [4] -15.7% | [5] 6.85% | [6] -8.7%

CCN(CC)Cc1cc2[nH]c3c4ccc(Cl)cc4ncc3c2cc1OC
inactive: [1] 23.8% | [2] 11.8% | [3] -6.15% | [4] -2.65% | [5] -45.5% | [6] -42.6%

CCOC(=O)c1c(C(=O)Nc2ccccc2)c(-c2ccccc2)n(NC(=O)c2cccc(Cl)c2)c1C
inactive: [1] 18.1% | [2] 10.3% | [3] 3.9% | [4] 7.2% | [5] -4.85% | [6] 21.5%

Cc1ccc(NC(=S)NCCc2ccccn2)cc1C
inactive: [1] 29.2% | [2] 13.8% | [3] 28.9% | [4] 1.45% | [5] 21.3% | [6] 21.6%

CC(=O)Oc1c2oc3cc(O)c(O)cc3c2c(OC(C)=O)c2oc3cc(O)c(O)cc3c12
inactive: [1] -0.4% | [2] 0.05% | [3] -1.15% | [4] -5.45% | [5] -0.8% | [6] -29.1%

Cc1ccc(C(=O)c2ccc(C)cc2)cc1
inactive: [1] -2.55% | [2] -4.45% | [3] 13% | [4] -3.7% | [5] 6.3% | [6] 15.1%

Cc1ccc(Nc2ccc(O)c3c2C(=O)c2ccccc2C3=O)cc1
inactive: [1] -17.9% | [2] -3.6% | [3] 5.45% | [4] -29.6% | [5] 16.1% | [6] 15.5%

S=c1nc[nH]c2nc[nH]c12
inactive: [1] -18% | [2] 0.25% | [3] -6.75% | [4] -66.5% | [5] 10.8% | [6] 20.1%

Cc1ccc(-c2nc(C)c(C(=O)Nc3ccc(Cl)cc3)s2)cc1
inactive: [1] -36.6% | [2] -25.4% | [3] -59.4% | [4] 2.85% | [5] -12.3% | [6] -65.9%

C/C(=N/NC(N)=O)c1ccc(C)o1
inactive: [1] 1.85% | [2] -3.55% | [3] -4.4% | [4] -0.75% | [5] 1.55% | [6] 0.35%

COc1ccc(C(CC(=O)c2ccccc2)C(=O)c2ccc3c(c2)OCO3)cc1 (stereo unspecified)
inactive: [1] -40% | [2] -50.5% | [3] -38.8% | [4] -12.7% | [5] -0.3% | [6] -31.6%

CC[N+](C)(CC)CCOC(C)=O
inactive: [1] 8.55% | [2] -12.1% | [3] -5.95% | [4] 11.2% | [5] -6.5% | [6] 8.3%

N#CCC(=O)N1CCc2ccccc2C1
inactive: [1] -30.9% | [2] 0.45% | [3] 1.85% | [4] -79.7% | [5] 9.6% | [6] 14.2%

CC(CN1CCCC1)(Oc1ccccc1)C(=O)c1ccccc1 (stereo unspecified)
inactive: [1] 16.6% | [2] -0.45% | [3] 15.1% | [4] 7.8% | [5] 10.1% | [6] 2.45%

Nc1cc(NC(=O)CO)cc(C(=O)O)c1
inactive: [1] 14.2% | [2] -1.15% | [3] -1% | [4] -0.4% | [5] 4.05% | [6] 7.1%

COc1ccc(N2C(=O)CCC2=O)cc1
inactive: [1] -7.8% | [2] 0.25% | [3] -7.7% | [4] -6.15% | [5] -9.9% | [6] 4.9%

COc1ccc(CCNC(=O)Cc2ccc(Cl)cc2)cc1OC
inactive: [1] 3.65% | [2] -4.65% | [3] -9.7% | [4] 4.2% | [5] -5.75% | [6] 0.2%

CCCCCCCCCCO
inactive: [1] -1.6% | [2] 4.6% | [3] -5.15% | [4] 5.45% | [5] 3.2% | [6] -1.6%

CCCNC=O
inactive: [1] -6.8% | [2] -7.85% | [3] -13.8% | [4] -14.4% | [5] -5.1% | [6] -5%

CS/C(=C\c1ccc(C(=O)c2ccc(C)cc2)n1C)S(C)=O (stereo unspecified)
inactive: [1] 16.6% | [2] 15.2% | [3] 42.4% | [4] 11.1% | [5] -0.7% | [6] 35.5%
